HP1b binding inh: HTS for Inhibitors of HP1-beta Chromodomain Interactions with Methylated Histone Tails | Potency, µM (highest dose often 114 µM), usual class: inhibitors | AID 540317, 2011 | Chromobox protein homolog 1 (Homo sapiens), P83916 | AlphaScreen HP1-beta / biotin-H3K9me3 peptide binding | 0.56% of 390,000 active; also: nearly all actives have a fitted effect of over 70% in size
Target sequence (P83916 whole entry, looked up): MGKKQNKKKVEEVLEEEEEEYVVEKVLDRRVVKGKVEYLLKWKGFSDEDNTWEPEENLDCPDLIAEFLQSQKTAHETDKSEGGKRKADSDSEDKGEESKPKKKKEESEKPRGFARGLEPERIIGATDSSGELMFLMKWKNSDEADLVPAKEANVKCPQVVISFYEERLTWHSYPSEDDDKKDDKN
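AlphaScreen: HP1-beta (50 nM) preformed 30 min with biotin-H3(1-18)K9me3 peptide (50 nM) in PBS pH 7.4, 0.01% Tween-20. Compound added for 30 min at RT, then streptavidin donor/nickel chelate acceptor beads (10 ug/mL) for 30 min.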
PLK1 PBD inh: qHTS for Inhibitors of PLK1-PDB (polo-like kinase 1 - polo-box domain): Primary Screen; Serine/threonine-protein kinase PLK1 (Homo sapiens), P53350; AID 720504, 2013; Potency, µM, most hits filed as inhibitors; 2.8% of 360,000 active; Plk1 PBD binding of FITC phosphopeptide, fluorescence polarization; also: series mostly up to about 57 µM; nearly all actives have a fitted effect of over 65% in size
G9a inh: qHTS Assay for Inhibitors of Histone Lysine Methyltransferase G9a | Histone-lysine N-methyltransferase EHMT2 (Homo sapiens), Q96KQ7 | G9a H3K9 monomethylation, AlphaScreen, 2 h | Potency, µM (highest dose often 102 µM), usual class: inhibitors | 8.8% of 350,000 active | AID 504332, 2011; also: nearly all actives have a fitted effect of over 75% in size
Target sequence (Q96KQ7 913-1193 limits assumed): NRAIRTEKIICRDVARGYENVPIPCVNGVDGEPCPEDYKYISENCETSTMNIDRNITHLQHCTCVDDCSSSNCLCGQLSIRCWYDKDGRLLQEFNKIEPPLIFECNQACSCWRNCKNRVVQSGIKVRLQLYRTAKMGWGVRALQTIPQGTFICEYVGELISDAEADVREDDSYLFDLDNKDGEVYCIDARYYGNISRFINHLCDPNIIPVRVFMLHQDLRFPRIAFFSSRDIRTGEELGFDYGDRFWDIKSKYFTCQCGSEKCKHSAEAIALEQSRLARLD
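Enzyme 20 nM + cpd, 15 min RT; add b-H3K9 pep 500 nM / SAM 20 uM; 2 h RT; anti-H3K9me1 Ab 0.5 ug/mL + SA donor / anti-rabbit acceptor beads 20 ug/mL each, 10 min; AlphaScreen read.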
JMJD2A Tudor: qHTS Assay for Inhibitors of JMJD2A-Tudor Domain | Lysine-specific demethylase 4A (Homo sapiens), O75164 | AlphaScreen JMJD2A-Tudor / H3K4me3 peptide binding | Potency, µM (titrated, usually from 114 µM), usual class: inhibitors | 4.4% of 390,000 active; also: nearly all actives have a fitted effect of over 50% in size
BAZ2B inh: qHTS Assay for Inhibitors of BAZ2B | Bromodomain adjacent to zinc finger domain protein 2B (Homo sapiens), Q9UIF8 | AlphaScreen BAZ2B-H3K14Ac peptide displacement | Potency, µM (series often up to 114 µM), usual class: inhibitors | 4.4% of 360,000 active; also: nearly all actives have a fitted effect of over 60% in size
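Inhibition is scored as reduced AlphaScreen emission. The BAZ2B/b-H3(5-23)K14Ac complex (50 nM each) in PBS pH 7.4, 0.01% Tween-20 meets compound (up to 110 uM) for 30 min at RT before bead addition.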
Sfp PPTase inh: qHTS Assay for Inhibitors of Bacillus subtilis Sfp phosphopantetheinyl transferase (PPTase). 4'-phosphopantetheinyl transferase ffp (Bacillus subtilis), Q9F4F7. Biochemical Sfp PPTase activity, qHTS. Potency, µM, usual class: inhibitors. 3.5% of 310,000 active;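 also: the enzyme is Sfp with the accession as filed and its product quenches rhodamine fluorescence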
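Reaction rates are the 30-min fluorescence difference (ex 525, em 598 nm) in wells containing 15 nM Sfp, 5 uM rhodamine-CoA and 12.5 uM BHQ-2-YbbR at pH 7.6 with 10 mM MgCl2.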
Hits are given with their value; – = inactive; ? = inconclusive; · = not tested or not shown; [ ] = dose if it differs, or a comment. This is a sample that favours compounds with a hit; in the whole collection about 12% have one here. Calls follow the shape of the dose curve; as a rule, active = well fitted curve in the direction sought with a large enough effect; inconclusive = small, poorly fitted or top-dose-only effect, or another doubt; inactive = no such curve, though single readings can be large; an effect the other way counts as inactive or inconclusive.

SMILES	HP1b binding inh	PLK1 PBD inh	G9a inh	JMJD2A Tudor	BAZ2B inh	Sfp PPTase inh
Cc1ccc(-n2c(C)cc(/C=C3\NC(=O)NC3=O)c2C)c(C)c1	?	21µM	?	35µM	40µM	–
Cc1ccc(S(=O)(=O)n2nc(-c3ccc(Cl)cc3)nc2NCc2ccco2)cc1	–	–	–[12.7 µM]	–	–	–
CCN1C(=O)/C(=C\N2CCN(c3ccc(F)cc3)CC2)SC1=S	–	–	–	?	–	–
COc1ccc(OC)c(C2C(C(=O)c3ccco3)=C(O)C(=O)N2Cc2cccnc2)c1 (stereo not given)	–	–	?	–	?	–
Cc1cc(C)nc(SC2CC(=O)N(c3ccc(Br)cc3)C2=O)n1 (stereo not given)	–	–	40µM	–	–	–
COc1ccccc1NC(=O)C1C2C=CC(O2)C1C(=O)O (stereo not given)	·	·	50µM	·	?	–
COc1ccc(NC2CCCN(Cc3cccc4cnccc34)C2)cc1OC (stereo not given)	–	–	?	?	?	–
CCOc1ccc(NC(=S)C(C#N)=C2N(C)c3ccccc3N2C)cc1	–	–	32µM	–	–	–
COc1ccc(N2CCN(C(=O)Cc3csc(NC(=O)Nc4ccccc4OC)n3)CC2)cc1	–	–	7.9µM	?	?	·
Cc1ccc(NC(=O)CN(C)CC(=O)Nc2ccccc2Oc2ccccc2)cc1	18µM	–	35µM	3.5µM	25µM	?
CCCCn1c(SCC(=O)N2CCC(C)CC2)nc2cc(S(N)(=O)=O)ccc21	–	–	7.94µM	–	–	?
COc1ccc(N2CC(C(=O)Nc3ccc(S(=O)(=O)N4CCCC4)cc3)CC2=O)cc1 (stereo not given)	–	–	–	–	–	–
CCOc1ccc2oc(C(=O)Nc3ccc(N4CCOCC4)cc3)c(C)c2c1	–	–	12.6µM	–	–	–
COC(=O)C(C)N1C(=O)S/C(=C/c2cc(C)n(-c3ccccn3)c2C)C1=O (stereo not given)	–	–	?	–	?	–
COc1cccc(N2CCN(C(=O)c3oc4ccccc4c3NC(=O)CCc3cc(OC)no3)CC2)c1	–	–	56.2µM	?	?	–
CCOC(=O)c1[nH]cnc1C(=O)NC(C)C	–	–	?	35µM	–	–
CC(C)(C)OC(=O)CNC(=O)c1nc[nH]c1C(=O)N1CCNCC1	–	–	–[2.33 µM]	?	79µM	·
Cc1ccc(CNC(=O)CCNS(=O)(=O)c2cccc3nsnc23)cc1	–	–	–	–	–	–
Clc1ccc(-c2nnc(C34CC5CC(CC(C5)C3)C4)o2)cn1	–	18.9µM	–	–[11.4 µM]	–	–
COc1cc2nc(C)sc2cc1SC	?	24µM	–	?	–	–
O=C(CO/N=C/c1ccc2c(c1)OCO2)Nc1cccc(Br)c1	–	–	–	–	–	–
O=C1Nc2cccnc2Sc2ccccc21	–	–	28µM	–	–	–
COc1cc(-c2cc3n(C)c(C)c(CCC(=O)NC4CCCCC4)c(=O)n3n2)cc(OC)c1OC	–	·	–	–	–	·
O=C1N=C(N2CCN(c3ccccc3)CC2)S/C1=C\c1cn[nH]c1-c1ccccc1	–	–	–	–	–	–
COc1cccc(C(c2c(C)[nH]n(-c3ccccc3)c2=O)c2c(C)[nH]n(-c3ccccc3)c2=O)c1OC	–	12µM	?	?	?	–
SMILES	HP1b binding inh	PLK1 PBD inh	G9a inh	JMJD2A Tudor	BAZ2B inh	Sfp PPTase inh
Cc1nc2c(C)cccn2c1/C(O)=C1\C(=O)C(=O)N(CCN(C)C)C1c1cccs1 (stereo not given)	–	–	·	–	·	·
CCCCOc1ccccc1C(=O)Nc1nonc1-c1ccccc1	–	·	–	–	–	·
C(=N\N1CCN(C2c3ccccc3-c3ccccc32)CC1)/c1ccncc1	?	–	?	45µM	35µM	–
Cc1ccc(C(=O)NC(=S)Nc2nc(-c3cccc([N+](=O)[O-])c3)cs2)c(Cl)c1	–	–	–	–	–	–
CCCSc1nsc(SCCC)c1C(N)=O	–	–	40µM	–	–	–
O=c1[nH]cnc2sc3c(c12)CN(Cc1ccccc1)CC3	–	–	25µM	–	–	–
CN1CCCN(S(=O)(=O)c2ccccc2)CC1	–	–	–	?	–	–
Cc1ccc([C@@H]2C[C@H]3CN(Cc4cccc(Cl)c4)C(=O)[C@]34CCCN24)o1	–	?	?	–	?	–
COc1ccc(NC(=S)N/C(=N/CS(=O)(=O)c2ccccc2)c2ccccc2)cc1	–	?	?	–	–	–
Clc1ccc(CSc2nnc([C@@H]3CCCN3)o2)cc1Cl	–	–	?	–	?	–
COc1cc(N)c(C(=O)c2nccc3cc(OC)c(OC)cc23)cc1OC	–	–	·	–	–	–
Cc1cccc(-c2n[nH]c(=S)n2/N=C/c2ccco2)c1	–	–	·	7.9µM	–	–
Cc1ccsc1/C=N/n1cnnc1	–	–	–	–	–	–
CC(C)c1nnc(NC(=O)Cc2cccs2)s1	–	–	–	–	–	–
CCOc1ccc(S(=O)(=O)N2CCOCC2)cc1[N+](=O)[O-]	–	–	–	–	–	–
Cc1ccc2c(c1)S/C(=C\c1cccc[n+]1C)N2CCO	–	24µM	?	?	–	?
Clc1cc(Br)ccc1OCCOCCN1CCOCC1	–	–	?	7.1µM	?	–
CCCCC(CC)CN1C(=O)/C(=C/c2ccncc2)SC1=S (stereo not given)	?	–	·	28µM	?	–
O=C(CSc1ccc2nnc(-c3cccnc3)n2n1)Nc1ccccc1	–	–	50µM	–	–	–
COc1ccccc1CN1CCCC2(CCN(C(=O)c3ccco3)CC2)C1	·	·	–[12.7 µM]	·	·	–
CS(=O)(=O)Nc1cccc(-c2nccc(-n3ccnc3)n2)c1	·	·	·	·	·	56µM
O=C(c1csnn1)N1CCC2(CC1)CN(c1ccncc1)C2	·	·	–[12.7 µM]	·	·	–
Cc1ccc(C(c2c(NC(=O)c3ccco3)sc(C)c2C)N2CCOCC2)cc1 (stereo not given)	·	–	·	·	·	·
COc1ccccc1N1C(=O)CC(Sc2n[nH]c(-c3cccc(C)c3)n2)C1=O (stereo not given)	?	13µM	1µM	2.8µM	–	5.6µM
CC(OC(=O)c1ccccc1Oc1ccccc1)C(=O)NC1CC1 (stereo not given)	–	–	–	–	–	?

Screening results as filed in PubChem.
